Screens from PubChem BioAssay.
Shown are actives, neighbours in structure and some others; about 4.2% of the full set was active somewhere.
S1P4 ag: human S1P4 receptor agonism; O95977; S1P4-expressing cell line, agonist reporter assay; activation, % at 4.98 µM; actives 0.35% (n = 220,000); AID 1509; in the data active means activation above about 11%
Target sequence (O95977 whole entry, looked up): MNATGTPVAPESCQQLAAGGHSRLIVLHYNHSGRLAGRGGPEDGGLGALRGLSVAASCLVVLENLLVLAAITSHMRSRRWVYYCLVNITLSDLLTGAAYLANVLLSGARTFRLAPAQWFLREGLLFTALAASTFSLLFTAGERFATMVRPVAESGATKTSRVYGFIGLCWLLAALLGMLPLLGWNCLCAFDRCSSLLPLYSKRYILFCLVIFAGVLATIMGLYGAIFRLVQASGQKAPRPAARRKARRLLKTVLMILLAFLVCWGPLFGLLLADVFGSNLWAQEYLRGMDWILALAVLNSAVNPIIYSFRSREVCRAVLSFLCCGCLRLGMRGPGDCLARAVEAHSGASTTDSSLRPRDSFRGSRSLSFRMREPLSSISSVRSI
S1P4 antag: blocks the human S1P4 receptor. O95977. S1P4-expressing cells, antagonist mode, reporter read-out. inhibition, % at 4.98 µM. actives 0.26% (n = 220,000); in the data active means inhibition above about 29%
CHOP inh: blocks CHOP induction under ER stress | actives 3.8% (n = 220,000) | inhibition, % at 10 µM | CHO-K1 CHOP-promoter luciferase, tunicamycin-induced, 15-18 h;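 active means compounds that reduced the stress-induced luciferase reporter signal by more than about 70% of percent inhibition, limit read from the data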
Hsp70 activator: Hsp70 transcriptional activation, primary screen; activation, % at 10 µM; actives 0.04% (n = 200,000); HeLa Hsp70 promoter luciferase reporter, luminescence; scaled: vehicle 0, proteasome-inhibitor control 100%;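 active means activation above the mean across all tested compounds plus 3 SD, cutoff set per campaign, cut at about 5.5% in these data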
CHOP inh conf: confirmation of CHOP induction inhibitors. shares compounds with CHOP inh. CHO-CHOP promoter luciferase reporter, tunicamycin-induced, luminescence. inhibition, % at 10 µM. actives 45% (n = 2,100). AID 504437;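 active means mean of three repeat readings of reporter signal inhibition above a set limit, cut at about 70% in these data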
Hits are given with their value; – = inactive; · = not tested or not shown.

SMILES	S1P4 ag	S1P4 antag	CHOP inh	Hsp70 activator	CHOP inh conf
CCOC(=O)C1=C(C)NC(=S)NC1c1ccco1 (stereo unspecified)	–	–	–	·	·
CC(C)c1ccc(O)c(NC(=O)c2ncn[nH]2)c1	–	–	–	–	·
Cc1coc2c1c(C)cc1oc(=O)c(Cc3ccccc3)c(C)c12	–	–	–	–	·
CN1CCN(CC(=O)NC2CCCCC2)CC1	–	–	–	–	·
COCCOC(=O)C1=C(C)Nc2nc(C)nn2C1c1ccc(F)cc1 (stereo unspecified)	–	–	–	–	·
CCC1(c2ccc(F)cc2)NC(=O)N(CC(=O)Nc2ccc(-c3nc4ccc(C)cc4s3)cc2)C1=O (stereo unspecified)	–	–	101	–	74
CC(/C=N/Nc1nnc2c(n1)[nH]c1ccccc12)=C\c1ccco1	–	–	107.1	–	–
COc1ccc(NC(=O)COC(=O)c2ccc(OCc3c(C)noc3C)cc2)cc1OC	–	–	–	–	·
COc1ccccc1OCCC(=O)N1CCN(c2ccccc2OC)CC1	–	–	–	·	·
COc1ccc(C2=NN(CCC(=O)NCc3cccs3)C(=O)CC2)cc1	–	–	–	–	·
Cc1occc1-c1nnc(SCC(=O)Nc2nc(C(C)(C)C)cs2)o1	–	–	103	–	–
CCc1cc2c(C)ccc(C)c2nc1SCC(=O)Nc1c(C)[nH]c(=O)[nH]c1=O	–	–	–	–	·
COc1ccc(-c2[nH]ncc2N=Nc2cc(C)cc(C)c2)cc1	–	–	104	–	102
Cc1n[nH]c(=S)n1/N=C/c1ccc(OCc2ccc(Cl)cc2Cl)cc1	–	–	–	–	·
Cc1cc(C)c(C)c(S(=O)(=O)NC(C(=O)O)C(C)C)c1C (stereo unspecified)	–	–	–	–	·
CCOc1cc(NC(=S)NCC(C)C)c(OCC)cc1NC(=O)c1cccs1	–	–	99.6	–	100.0
CCOc1cc(C2c3c(oc4ccccc4c3=O)C(=O)N2c2nccs2)ccc1O (stereo unspecified)	–	–	104	·	–
CCOC(=O)c1ccc(NC(=O)CCc2nc(-c3cccc(C)c3)no2)cc1	–	–	98.4	–	–
CCOc1ccccc1C(=O)Nc1ccc2nc(N3CCN(c4ncccn4)CC3)cc(C)c2c1	–	–	·	–	·
C=C1C(=O)O[C@@H]2C[C@@H](C)[C@@H]3C=CC(=O)[C@@]3(C)[C@@H](OC(C)=O)[C@H]12	·	·	107	·	120
OC(COCC(F)(F)C(F)(F)C(F)(F)C(F)F)Cn1c2ccccc2c2ccccc21 (stereo unspecified)	–	–	108	–	110
CCC1CCCCN1C(=O)N[C@@H](CCSC)C(=O)OC (stereo partly specified)	–	–	–	–	·
CCCNC(=O)c1nnsc1S(=O)c1ccc(Cl)cc1 (stereo unspecified)	–	77	107	–	141
CNC(=O)COC(=O)c1ccccc1C(=O)c1ccc(Cl)c([N+](=O)[O-])c1	–	–	97	–	–
CCOc1ccc(OCc2ccc(C(=O)N3N=C(C(F)F)CC3(O)C(F)F)o2)cc1 (stereo unspecified)	–	–	99	–	–
SMILES	S1P4 ag	S1P4 antag	CHOP inh	Hsp70 activator	CHOP inh conf
Cc1ccc2[nH]c(=O)c3cc(C(=O)N(C)c4ccccc4C)sc3c2c1	–	–	101	·	–
Cc1c(NC(=O)c2ccc(F)cc2)c(=O)n(-c2ccccc2)n1C	–	–	–	–	·
O=C(NN1CCOCC1)c1cn(-c2ccccc2)nc1-c1cccs1	–	–	–	·	·
CCC(Cc1ccccc1)n1c(=S)[nH]c2ccccc2c1=O (stereo unspecified)	–	–	97	–	82
O=C(N/N=C/c1c[nH]c2ccccc12)c1cc(-c2ccc(-c3ccccc3)cc2)n[nH]1	–	–	109.0	–	–
COc1ccc(-c2cc(C(F)(F)F)nc(S(=O)(=O)CCCC(=O)Nc3cccnc3Cl)n2)cc1OC	–	29.2	100.3	–	–
Cc1cccc(Nc2nc(N)c([N+](=O)[O-])c(N3CC(C)CC(C)C3)n2)c1 (stereo unspecified)	–	–	102.7	–	117.5
Cc1cccc(-n2cccc2)c1C#N	–	–	–	–	·
CCCCSc1nc(CCC)cc(=O)[nH]1	–	–	–	–	·
Cc1cc(C)cc(NC(=O)C2CCCN(c3nccc(C)n3)C2)c1 (stereo unspecified)	–	–	–	–	·
C=CCN1c2ccccc2[C@]23C[C@@H](C(=O)OC)N(C(C)=O)C2=NC(C(=O)OC)=C(C(=O)OC)[C@H]13	·	·	–	·	·
Cc1ccc(C(=O)OCC(=O)N2CCc3ccccc32)cc1	–	–	–	–	·
CC(NC(=O)COC(=O)c1ccc2c(c1)S(=O)(=O)N=C1CCCCCN12)C12CC3CC(CC(C3)C1)C2 (stereo unspecified)	–	–	104	–	–
CCCCCCn1c(CN2CCN(Cc3ccccc3)CC2)nc2c1c(=O)n(C)c(=O)n2C	–	–	100	–	120
CCOc1cc(C)c(-c2onc(C(F)(F)F)c2-c2csc(C)n2)c(O)c1	–	–	105	–	72
COc1ccc(OC)c(/C(O)=C/C(=O)C(=O)Nc2cc(C)cc(C)c2)c1	–	–	105	–	–
CCn1c(O)c(/C=C2\C=NN=C2c2ccccc2)sc1=S	–	–	98	·	–
CC1CCc2nc(NC(=O)C3CC3)sc2C1 (stereo unspecified)	–	–	–	–	·
CCc1nc(NCC(C)C)c(C#N)c2c1COC(C)(C)C2	–	–	107.6	–	71.1
COc1ccc(C(=O)/C=C/C(=O)N(CC(=O)NCCC(C)C)Cc2cccs2)c(O)c1	–	–	106	–	113
Cc1ccc(CSc2nc3ccncc3n2CC(=O)Nc2cc(C)cc(C)c2)cc1	–	–	96.2	–	–
CCOC(=O)c1csc(NC(=O)Nc2cccc(Cl)c2)n1	–	–	98	–	–
COC(=O)CSC1=C(C#N)C(=O)NC(c2ccccc2)S1 (stereo unspecified)	–	–	99.3	–	–
Cc1cc(C[n+]2ccccc2)c2nsnc2c1	–	–	–	–	·
O=C(COc1ccc(Cl)cc1)Nc1ccccc1C(=O)NCc1ccco1	–	–	97.0	–	–
SMILES	S1P4 ag	S1P4 antag	CHOP inh	Hsp70 activator	CHOP inh conf
Cc1ccccc1N1CCN(C(=O)c2ccc(Oc3ccc(C(F)(F)F)cn3)cc2)CC1	–	–	103	–	73
COc1ccc2cc(C)c3nnc(SCC(=O)Nc4nc(-c5ccc(F)cc5)cs4)n3c2c1	–	–	105	–	–
FC(F)(F)c1nnc(-c2ccccc2)nc1Sc1ccc(Cl)cc1	–	–	114.2	–	118.9
Cc1ccc(NC(=O)CN2C(=O)/C(=C\c3cccs3)SC2=S)cc1	–	–	–	–	·
O=C(N/N=C/c1ccc(O)c2ncccc12)c1cccc(Br)c1	–	–	105	–	–
Oc1ccc(/C=N/Nc2cc(N3CCCC3)nc(N3CCCC3)n2)cc1	–	–	109.1	–	–
COc1ccc(Cn2c(SCc3ccccc3C)nc3cc(OC)c(OC)cc3c2=N)cc1	–	–	107	–	120
Cc1[nH]n(-c2ccccc2)c(=O)c1N=Nc1ccccc1O	–	–	105.2	–	–
COC(=O)Nc1nnc(-c2ccncc2)s1	–	–	–	–	·
O=C(N/N=C/c1cccc(O)c1)c1ccc(COc2ccc3c(c2)CCC3)o1	–	–	109	–	–
